The results in this text go back to article PMC7862700, “An all-to-all approach to the identification of sequence-specific readers for epigenetic DNA modifications on cytosine”.

What all share (assay): DAPPL (digital affinity profiling via proximity ligation, sequencing); 10 mM Tris-HCl pH 7.5, 50 mM NaCl, 1 mM DTT, 4% glycerol, room temperature, 30 min; GST-TFs on glutathione beads, 16-mer random dsDNA library, 0.1% formaldehyde crosslink after washing; high values mean tight binding
In assay [1] the target is T1, FLI1 (Homo sapiens, UniProt Q01543 1-452).
T1 sequence: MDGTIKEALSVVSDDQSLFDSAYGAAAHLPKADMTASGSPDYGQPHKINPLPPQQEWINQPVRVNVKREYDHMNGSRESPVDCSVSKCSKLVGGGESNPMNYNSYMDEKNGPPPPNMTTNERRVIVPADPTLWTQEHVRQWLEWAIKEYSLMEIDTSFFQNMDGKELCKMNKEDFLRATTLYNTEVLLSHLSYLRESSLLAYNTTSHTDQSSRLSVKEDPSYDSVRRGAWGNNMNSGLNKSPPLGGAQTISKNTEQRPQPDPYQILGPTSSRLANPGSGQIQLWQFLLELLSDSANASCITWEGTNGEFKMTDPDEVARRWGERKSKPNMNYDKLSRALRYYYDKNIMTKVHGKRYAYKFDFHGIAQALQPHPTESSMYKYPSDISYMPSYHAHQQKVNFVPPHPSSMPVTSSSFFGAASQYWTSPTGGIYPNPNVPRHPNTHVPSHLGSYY
Conditions: protein: recombinant; tags: N-terminal GST; dsDNA, one strand shown. A digest of the protocol: (§1)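 Sequencing on an Illumina NextSeq500 followed washing, crosslinking with 0.1% formaldehyde, proximity ligation (BsaI/T4 ligase, 1 h, 37 °C) and PCR amplification of pools that had been incubated for 30 min at room temperature with 200 nmole of a random double-stranded 16-mer DNA library in Tris/NaCl/DTT/glycerol buffer. Each pool held DNA-barcoded human transcription factors, expressed in yeast as GST fusions and captured on glutathione beads, plus a tag-only sample. Binding signal is a hexamer's read frequency for a factor divided by its frequency in the tag-only sample.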

For assay [2], the target named is T2, ELK1 (Homo sapiens, UniProt P19419 1-428).
T2 sequence: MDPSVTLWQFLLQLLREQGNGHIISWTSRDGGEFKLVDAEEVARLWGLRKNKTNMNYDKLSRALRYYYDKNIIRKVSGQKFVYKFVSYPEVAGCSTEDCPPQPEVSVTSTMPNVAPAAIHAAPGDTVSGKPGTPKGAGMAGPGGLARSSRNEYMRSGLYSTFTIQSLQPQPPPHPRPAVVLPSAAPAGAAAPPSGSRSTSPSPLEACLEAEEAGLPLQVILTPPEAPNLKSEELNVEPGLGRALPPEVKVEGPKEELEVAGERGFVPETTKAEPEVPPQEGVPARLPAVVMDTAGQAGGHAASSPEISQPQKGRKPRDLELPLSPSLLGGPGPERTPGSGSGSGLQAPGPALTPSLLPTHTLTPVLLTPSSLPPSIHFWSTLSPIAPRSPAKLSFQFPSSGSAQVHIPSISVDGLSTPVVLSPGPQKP
Conditions: protein: recombinant; tags: N-terminal GST; dsDNA, one strand shown. A digest of the protocol:
as §1

Assay [3] concerns the target T3, GABPA (Homo sapiens, UniProt Q06546 1-454).
T3 sequence: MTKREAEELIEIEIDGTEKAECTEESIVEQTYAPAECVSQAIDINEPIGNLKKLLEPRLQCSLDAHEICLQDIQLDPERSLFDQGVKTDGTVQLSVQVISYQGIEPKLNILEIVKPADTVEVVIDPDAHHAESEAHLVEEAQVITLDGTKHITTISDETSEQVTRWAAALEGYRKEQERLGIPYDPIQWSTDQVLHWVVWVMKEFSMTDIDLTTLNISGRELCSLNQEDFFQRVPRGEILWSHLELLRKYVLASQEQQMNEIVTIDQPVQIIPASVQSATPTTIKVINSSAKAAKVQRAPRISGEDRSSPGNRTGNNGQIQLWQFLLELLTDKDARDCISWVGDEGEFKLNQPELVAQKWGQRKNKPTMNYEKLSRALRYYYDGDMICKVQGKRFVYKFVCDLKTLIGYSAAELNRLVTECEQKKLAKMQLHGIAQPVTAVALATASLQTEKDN
Conditions: protein: recombinant; tags: N-terminal GST; dsDNA, one strand shown. A digest of the protocol:
as §1

Assay [4] addresses ELF1 (Homo sapiens, UniProt P32519 1-619). The following applies: protein: recombinant; tags: N-terminal GST; dsDNA, one strand shown. A digest of the protocol: as §1
Assay [5] has as its target T4, EHF (Homo sapiens, UniProt Q9NZC4 1-300).
T4 sequence: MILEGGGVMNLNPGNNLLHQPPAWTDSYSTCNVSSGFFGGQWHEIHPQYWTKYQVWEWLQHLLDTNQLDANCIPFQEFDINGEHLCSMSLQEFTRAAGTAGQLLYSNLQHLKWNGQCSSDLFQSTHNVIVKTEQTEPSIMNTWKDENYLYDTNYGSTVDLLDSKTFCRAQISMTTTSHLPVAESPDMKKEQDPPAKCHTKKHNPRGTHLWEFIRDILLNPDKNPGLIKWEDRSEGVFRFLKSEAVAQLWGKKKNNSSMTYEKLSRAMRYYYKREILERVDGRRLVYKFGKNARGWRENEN
Conditions: protein: recombinant; tags: N-terminal GST; dsDNA, one strand shown. A digest of the protocol: as §1

Assay [6] addresses SPI1 (Homo sapiens, UniProt P17947 1-270). Conditions: protein: recombinant; tags: N-terminal GST; dsDNA, one strand shown. A digest of the protocol: as §1
Assay [7] deals with SPIB (Homo sapiens, UniProt Q01892 1-262). Conditions: protein: recombinant; tags: N-terminal GST; dsDNA, one strand shown. A digest of the protocol: as §1
For assay [8], the target named is T5, ELK3 (Homo sapiens, UniProt P41970 1-407).
T5 sequence: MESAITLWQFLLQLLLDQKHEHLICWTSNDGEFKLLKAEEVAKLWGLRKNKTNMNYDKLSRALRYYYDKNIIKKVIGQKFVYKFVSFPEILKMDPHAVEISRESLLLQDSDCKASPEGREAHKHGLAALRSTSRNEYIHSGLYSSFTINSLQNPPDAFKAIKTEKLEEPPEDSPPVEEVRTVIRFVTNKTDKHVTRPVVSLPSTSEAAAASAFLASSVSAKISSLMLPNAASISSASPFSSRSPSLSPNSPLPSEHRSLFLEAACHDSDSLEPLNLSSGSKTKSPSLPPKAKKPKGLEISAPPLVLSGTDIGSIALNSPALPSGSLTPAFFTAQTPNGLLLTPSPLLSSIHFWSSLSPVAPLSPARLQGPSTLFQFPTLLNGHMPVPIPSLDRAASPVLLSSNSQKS
Conditions: protein: recombinant; tags: N-terminal GST; dsDNA, one strand shown. A digest of the protocol:
as §1

The target of assay [9] is T6, FEV (Homo sapiens, UniProt Q99581 1-238).
T6 sequence: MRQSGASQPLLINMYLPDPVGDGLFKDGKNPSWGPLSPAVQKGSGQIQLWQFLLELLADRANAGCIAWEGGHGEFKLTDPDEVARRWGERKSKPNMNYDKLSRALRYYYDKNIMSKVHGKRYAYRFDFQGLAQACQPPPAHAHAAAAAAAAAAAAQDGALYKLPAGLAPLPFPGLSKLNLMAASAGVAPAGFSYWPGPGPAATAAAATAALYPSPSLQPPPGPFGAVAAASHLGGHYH
Conditions: protein: recombinant; tags: N-terminal GST; dsDNA, one strand shown. A digest of the protocol: as §1

Assay [10] deals with ETV5 (Homo sapiens, UniProt P41161 1-510). The following applies: protein: recombinant; tags: N-terminal GST; dsDNA, one strand shown. A digest of the protocol: as §1
The target of assay [11] is HSF1 (Homo sapiens, UniProt Q00613 1-529). The following applies: protein: recombinant; tags: N-terminal GST; chain copies: 3; dsDNA, one strand shown. A digest of the protocol: as §1
Assay [12] concerns the target T7, SPIC (Homo sapiens, UniProt Q8N5J4 1-248).
T7 sequence: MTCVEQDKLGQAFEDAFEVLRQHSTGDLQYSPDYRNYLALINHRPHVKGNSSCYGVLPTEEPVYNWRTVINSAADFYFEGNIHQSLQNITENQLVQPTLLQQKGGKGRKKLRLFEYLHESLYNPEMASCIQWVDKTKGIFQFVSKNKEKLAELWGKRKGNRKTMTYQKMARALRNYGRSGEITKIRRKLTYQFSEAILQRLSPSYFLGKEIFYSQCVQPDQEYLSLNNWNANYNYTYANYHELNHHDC
The following applies: protein: recombinant; tags: N-terminal GST; dsDNA, one strand shown. A digest of the protocol: as §1

The target of assay [13] is ELF4 (Homo sapiens, UniProt Q99607 1-663). The following applies: protein: recombinant; tags: N-terminal GST; dsDNA, one strand shown. A digest of the protocol: as §1
For assay [14], the target named is T8, ELK4 (Homo sapiens, UniProt P28324-2 1-405).
T8 sequence: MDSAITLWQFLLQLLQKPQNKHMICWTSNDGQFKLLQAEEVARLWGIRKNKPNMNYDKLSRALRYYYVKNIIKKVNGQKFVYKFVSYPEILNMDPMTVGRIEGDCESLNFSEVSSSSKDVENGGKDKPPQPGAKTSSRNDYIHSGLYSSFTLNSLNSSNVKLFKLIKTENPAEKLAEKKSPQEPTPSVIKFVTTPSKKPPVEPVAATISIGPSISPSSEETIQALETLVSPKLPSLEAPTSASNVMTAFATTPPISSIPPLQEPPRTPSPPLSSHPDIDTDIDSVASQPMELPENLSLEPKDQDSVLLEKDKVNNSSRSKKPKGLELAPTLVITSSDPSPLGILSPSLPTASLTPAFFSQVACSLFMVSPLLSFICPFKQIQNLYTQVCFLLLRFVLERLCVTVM
Conditions: protein: recombinant; tags: N-terminal GST; dsDNA, one strand shown. A digest of the protocol:
as §1

Assay [15] has as its target T9, ETV2 (Homo sapiens, UniProt O00321 1-342).
T9 sequence: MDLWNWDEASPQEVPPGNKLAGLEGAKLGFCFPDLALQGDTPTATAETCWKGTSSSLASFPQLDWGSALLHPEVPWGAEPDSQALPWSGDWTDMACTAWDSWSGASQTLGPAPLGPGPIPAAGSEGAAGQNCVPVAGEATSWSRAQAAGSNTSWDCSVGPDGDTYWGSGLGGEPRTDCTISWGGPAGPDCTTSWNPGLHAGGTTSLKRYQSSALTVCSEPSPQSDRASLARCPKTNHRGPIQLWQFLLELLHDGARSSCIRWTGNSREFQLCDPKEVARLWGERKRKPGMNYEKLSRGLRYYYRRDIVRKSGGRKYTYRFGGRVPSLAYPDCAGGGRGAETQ
Conditions: protein: recombinant; tags: N-terminal GST; dsDNA, one strand shown. A digest of the protocol: as §1

In assay [16] the target is T10, ELF3 (Homo sapiens, UniProt P78545 1-371).
T10 sequence: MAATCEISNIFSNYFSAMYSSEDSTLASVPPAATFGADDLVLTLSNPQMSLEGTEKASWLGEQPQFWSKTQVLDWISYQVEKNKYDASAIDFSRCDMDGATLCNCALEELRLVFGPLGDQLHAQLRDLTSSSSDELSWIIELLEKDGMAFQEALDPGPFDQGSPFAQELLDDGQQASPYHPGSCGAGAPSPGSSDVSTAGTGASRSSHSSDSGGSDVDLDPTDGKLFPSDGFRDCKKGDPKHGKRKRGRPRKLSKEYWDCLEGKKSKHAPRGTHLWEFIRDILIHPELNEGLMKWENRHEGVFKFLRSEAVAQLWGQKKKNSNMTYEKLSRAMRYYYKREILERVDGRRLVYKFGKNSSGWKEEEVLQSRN
The following applies: protein: recombinant; tags: N-terminal GST; dsDNA, one strand shown. A digest of the protocol:
as §1

Assay [17] has as its target CRX (Homo sapiens, UniProt O43186 1-299). Conditions: protein: recombinant; tags: N-terminal GST; dsDNA, one strand shown. A digest of the protocol:
as §1

The target of assay [18] is ETV1 (Homo sapiens, UniProt P50549 1-477). Conditions: protein: recombinant; tags: N-terminal GST; dsDNA, one strand shown. A digest of the protocol: as §1
Chain of ETV1 (P50549 whole entry): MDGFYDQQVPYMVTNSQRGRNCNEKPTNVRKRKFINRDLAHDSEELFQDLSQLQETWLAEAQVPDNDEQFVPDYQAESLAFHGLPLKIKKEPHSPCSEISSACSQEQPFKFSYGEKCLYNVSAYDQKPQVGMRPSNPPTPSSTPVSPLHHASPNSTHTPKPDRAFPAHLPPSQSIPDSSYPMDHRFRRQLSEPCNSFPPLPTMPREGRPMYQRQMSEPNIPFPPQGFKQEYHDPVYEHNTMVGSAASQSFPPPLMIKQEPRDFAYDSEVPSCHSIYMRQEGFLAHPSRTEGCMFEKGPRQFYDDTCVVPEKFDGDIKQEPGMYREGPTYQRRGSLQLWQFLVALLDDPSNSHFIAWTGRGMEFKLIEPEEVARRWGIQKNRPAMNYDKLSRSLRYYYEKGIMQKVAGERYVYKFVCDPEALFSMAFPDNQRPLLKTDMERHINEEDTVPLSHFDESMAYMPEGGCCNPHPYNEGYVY

Chain of CRX (O43186 whole entry): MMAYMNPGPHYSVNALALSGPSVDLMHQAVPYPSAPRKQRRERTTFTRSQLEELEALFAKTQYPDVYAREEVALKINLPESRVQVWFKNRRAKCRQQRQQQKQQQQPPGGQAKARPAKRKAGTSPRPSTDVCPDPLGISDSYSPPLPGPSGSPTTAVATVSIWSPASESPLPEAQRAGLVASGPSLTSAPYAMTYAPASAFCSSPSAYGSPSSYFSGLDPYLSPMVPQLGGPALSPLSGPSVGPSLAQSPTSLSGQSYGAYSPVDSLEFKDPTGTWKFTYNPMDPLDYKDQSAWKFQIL
Chain of HSF1 (Q00613 whole entry): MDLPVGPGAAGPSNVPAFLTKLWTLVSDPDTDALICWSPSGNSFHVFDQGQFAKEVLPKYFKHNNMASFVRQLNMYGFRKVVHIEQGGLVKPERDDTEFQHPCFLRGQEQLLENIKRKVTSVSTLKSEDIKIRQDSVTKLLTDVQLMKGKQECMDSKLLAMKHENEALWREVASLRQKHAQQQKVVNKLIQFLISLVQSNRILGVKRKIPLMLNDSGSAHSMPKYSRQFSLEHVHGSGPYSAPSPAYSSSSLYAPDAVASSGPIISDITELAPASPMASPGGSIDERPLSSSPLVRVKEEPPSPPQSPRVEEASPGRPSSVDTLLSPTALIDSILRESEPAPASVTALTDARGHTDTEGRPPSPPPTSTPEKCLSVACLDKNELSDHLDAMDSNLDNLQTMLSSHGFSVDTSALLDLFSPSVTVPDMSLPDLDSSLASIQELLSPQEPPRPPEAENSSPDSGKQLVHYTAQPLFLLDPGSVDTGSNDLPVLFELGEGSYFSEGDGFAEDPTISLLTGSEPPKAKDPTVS
Chain of ELF1 (P32519 whole entry): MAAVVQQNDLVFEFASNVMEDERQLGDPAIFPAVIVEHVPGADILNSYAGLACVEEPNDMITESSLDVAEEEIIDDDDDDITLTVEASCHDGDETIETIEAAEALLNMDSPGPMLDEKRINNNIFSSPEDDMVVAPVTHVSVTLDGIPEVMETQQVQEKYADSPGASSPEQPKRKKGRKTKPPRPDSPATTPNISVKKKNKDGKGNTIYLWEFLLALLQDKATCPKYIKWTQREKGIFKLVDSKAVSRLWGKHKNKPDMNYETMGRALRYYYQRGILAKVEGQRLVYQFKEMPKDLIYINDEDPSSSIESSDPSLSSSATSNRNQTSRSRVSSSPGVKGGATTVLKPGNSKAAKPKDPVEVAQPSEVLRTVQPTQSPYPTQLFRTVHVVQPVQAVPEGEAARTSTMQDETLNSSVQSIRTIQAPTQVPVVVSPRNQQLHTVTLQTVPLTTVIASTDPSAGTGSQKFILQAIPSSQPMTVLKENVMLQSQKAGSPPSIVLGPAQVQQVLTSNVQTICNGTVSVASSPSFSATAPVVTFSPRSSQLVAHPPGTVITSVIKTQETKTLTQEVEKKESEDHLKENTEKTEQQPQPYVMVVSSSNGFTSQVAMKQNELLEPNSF
Chain of SPIB (Q01892 whole entry): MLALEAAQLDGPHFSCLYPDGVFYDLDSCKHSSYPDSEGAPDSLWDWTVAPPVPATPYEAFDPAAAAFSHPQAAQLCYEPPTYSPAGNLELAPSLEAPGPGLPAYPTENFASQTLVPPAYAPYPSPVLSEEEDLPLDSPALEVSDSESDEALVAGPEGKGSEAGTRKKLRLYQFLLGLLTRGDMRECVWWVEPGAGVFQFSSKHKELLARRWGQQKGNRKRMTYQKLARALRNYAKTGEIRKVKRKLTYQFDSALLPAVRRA
Chain of ELF4 (Q99607 whole entry): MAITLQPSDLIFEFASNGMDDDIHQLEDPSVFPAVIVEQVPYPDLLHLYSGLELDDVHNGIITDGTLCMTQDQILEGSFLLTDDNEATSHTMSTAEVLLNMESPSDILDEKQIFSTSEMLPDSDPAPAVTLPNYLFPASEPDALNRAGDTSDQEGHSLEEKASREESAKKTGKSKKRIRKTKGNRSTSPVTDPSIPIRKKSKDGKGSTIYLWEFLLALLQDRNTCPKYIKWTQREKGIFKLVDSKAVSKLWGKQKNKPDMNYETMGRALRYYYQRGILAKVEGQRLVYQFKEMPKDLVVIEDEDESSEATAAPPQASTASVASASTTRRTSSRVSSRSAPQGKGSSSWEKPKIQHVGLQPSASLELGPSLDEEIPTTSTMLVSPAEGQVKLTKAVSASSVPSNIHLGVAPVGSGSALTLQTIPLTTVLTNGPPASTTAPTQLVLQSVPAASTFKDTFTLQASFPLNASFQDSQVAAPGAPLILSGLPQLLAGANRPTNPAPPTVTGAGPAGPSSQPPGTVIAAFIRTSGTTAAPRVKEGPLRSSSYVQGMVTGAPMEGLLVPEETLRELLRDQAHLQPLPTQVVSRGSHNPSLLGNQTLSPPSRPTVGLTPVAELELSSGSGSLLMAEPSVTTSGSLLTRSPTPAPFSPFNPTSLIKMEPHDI
Chain of ETV5 (P41161 whole entry): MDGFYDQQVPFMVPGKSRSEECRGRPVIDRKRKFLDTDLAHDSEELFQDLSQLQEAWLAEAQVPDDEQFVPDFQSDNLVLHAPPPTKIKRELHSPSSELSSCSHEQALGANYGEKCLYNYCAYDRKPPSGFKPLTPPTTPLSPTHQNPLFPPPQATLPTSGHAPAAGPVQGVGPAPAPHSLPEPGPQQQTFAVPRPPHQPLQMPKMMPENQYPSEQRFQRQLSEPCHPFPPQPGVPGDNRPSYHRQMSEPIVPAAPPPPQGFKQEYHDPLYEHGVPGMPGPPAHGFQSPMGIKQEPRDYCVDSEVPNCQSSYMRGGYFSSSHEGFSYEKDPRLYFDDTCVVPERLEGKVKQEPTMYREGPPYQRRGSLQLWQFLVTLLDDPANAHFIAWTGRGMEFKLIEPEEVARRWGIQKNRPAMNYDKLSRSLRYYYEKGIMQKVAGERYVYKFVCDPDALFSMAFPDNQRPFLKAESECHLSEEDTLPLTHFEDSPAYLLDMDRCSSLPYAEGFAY

For the sequence TAATCG, the binding signal was 1.07 fold enrichment (6-mer frequency, TF over GST control) in assay [1]; 1.09 fold enrichment (6-mer frequency, TF over GST control) in assay [2]; 1.14 fold enrichment (6-mer frequency, TF over GST control) in assay [3]; 1.04 fold enrichment (6-mer frequency, TF over GST control) in [4]; 1.07 fold enrichment (6-mer frequency, TF over GST control) in [5]; 1.02 fold enrichment (6-mer frequency, TF over GST control) in [6]. The binding signal was 1.04 fold enrichment (6-mer frequency, TF over GST control) in assay [7]; 1.07 fold enrichment (6-mer frequency, TF over GST control) in assay [8]; 1.01 fold enrichment (6-mer frequency, TF over GST control) in assay [9]; 1.07 fold enrichment (6-mer frequency, TF over GST control) in [10]; 1.93 fold enrichment (6-mer frequency, TF over GST control) in assay [11]; 1 fold enrichment (6-mer frequency, TF over GST control) in assay [12]. Further, the binding signal in assay [13] was 1.07 fold enrichment (6-mer frequency, TF over GST control); in assay [14], 1.1 fold enrichment (6-mer frequency, TF over GST control); in assay [15], 1.04 fold enrichment (6-mer frequency, TF over GST control); in assay [16], 1.07 fold enrichment (6-mer frequency, TF over GST control); in [17] it was 2.89 fold enrichment (6-mer frequency, TF over GST control); in [18], 1.01 fold enrichment (6-mer frequency, TF over GST control).
